Measured values taken from PubChem BioAssay (NCATS).
“And” between values parts separate entries of the source, which are not always exact repeats. Equal values may be shown once. Results filed as inconclusive are left out. The source made the active and inactive calls. The call rests on the fitted dose curve; in most records, active means well fitted curve in the direction sought with a large enough effect; inconclusive means small, poorly fitted or top-dose-only effect, or another doubt; inactive means no such curve, though single readings can be large; an effect the other way counts as inactive or inconclusive.

Experiments:
[1] = Viability qHTS for spleen associated tyrosine kinase inhibitor (SYKi) naive MV4-11 cells (AID 1963823); further: nearly all actives have a fitted effect of over 40% in size
Procedure, shortened: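 Read-out: CellTiter-Glo luminescence. Exposure: 72 hr, 37 C, 5% CO2, 95% humidity. Cells: MV4-11 without SYK inhibitor history, 500/well, qHTS format.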

[2] = Viability qHTS for spleen associated tyrosine kinase inhibitor (SYKi) drug resistant MV4-11 cells (AID 1963824); further: nearly all actives have a fitted effect of over 35% in size
Procedure, shortened: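 CellTiter-Glo luminescence, read 10 min after reagent addition, reports viability after a 72 hr compound exposure. Cells are an MV4-11 line made resistant to SYK inhibition, seeded at 500 per well onto compound-containing plates.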

[3] = Quantitative highthroughput screen to assess conditional lethalithy of NOMO1 cells grown in RPMI1640 with untreated serum (RPMI+s) (AID 1963876); further: nearly all actives have a fitted effect of over 35% in size;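 on Viability: 100% = DMSO wells and 0% = empty wells without cells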
Procedure, shortened: (§1)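 Each medium arm—HPLM with 10% dialyzed FBS, or RPMI1640 with 5 mM glucose and 10% untreated or dialyzed FBS—was screened against an 11-point, 3-fold compound titration for 48 h at 37 °C, with CellTiter-Glo luminescence as endpoint.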

[4] = Quantitative highthroughput screen to assess conditional lethalithy of P12 Ichikawa cells grown in Human Plasma-Like Medium with dialyzed fetal bovine serum (HPLM+ds) (AID 1963879); conditions: Potency: viability; further: nearly all actives have a fitted effect of over 35% in size; on Viability: series mostly up to about 46 µM
Procedure, shortened: as §1

[5] = Quantitative highthroughput screen to assess conditional lethalithy of P12 Ichikawa cells grown in RPMI1640 with dialyzed fetal bovine serum (RPMI+ds) (AID 1963880); conditions: Potency: P12-Ichikawa viability; further: nearly all actives have a fitted effect of over 35% in size;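 on Viability: 100% = DMSO wells and 0% = empty wells on each plate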
Procedure, shortened: as §1

[6] = Quantitative highthroughput screen to assess conditional lethalithy of P12 Ichikawa cells grown in RPMI1640 with untreated serum (RPMI+s) (AID 1963881); conditions: Potency: viability; further: nearly all actives have a fitted effect of over 35% in size;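 on Viability: series mostly up to about 46 µM; 100% = DMSO wells and 0% = empty wells without cells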
Procedure, shortened: as §1

[7] = Quantitative highthroughput screen to assess conditional lethalithy of SEM cells grown in Human Plasma-Like Medium with dialyzed fetal bovine serum (HPLM+ds) (AID 1963882); further: nearly all actives have a fitted effect of over 35% in size; on Viability: series mostly up to about 46 µM
Procedure, shortened: as §1

[8] = Quantitative highthroughput screen to assess conditional lethalithy of SEM cells grown in RPMI1640 with unreated serum (RPMI+s) (AID 1963883); further: nearly all actives have a fitted effect of over 35% in size;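 on Viability: 100% = DMSO wells and 0% = empty wells without cells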
Procedure, shortened: as §1

[9] = Quantitative highthroughput screen to assess conditional lethalithy of SEM cells grown in RPMI1640 with dialyzed fetal bovine serum (RPMI+ds) (AID 1963884); further: nearly all actives have a fitted effect of over 35% in size;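 on Viability: series mostly up to about 46 µM; 100% = DMSO control wells and 0% = empty wells without cells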
Procedure, shortened: as §1

[10] = Cellular viability qHTS for adrenocortical cancer (ACC) cell line SW-13 (AID 1963989); conditions: SW-13 ACC cells viability, CellTiter-Glo, 48 h; activity (max response): stronger effect = lower value; further: nearly all actives have a fitted effect of over 65% in size;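 on activity (max response): cells grown in serum-free medium with ITS supplement; on the % scale 0 is the no-effect control and ±100 the full control effect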
Procedure, shortened: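 SW-13 cells in ITS-supplemented serum-free DMEM were plated overnight, then exposed for 48 h at 37C to compound titrations (up to 46 uM final). Viability was read by CellTiter-Glo luminescence; four-parameter logistic fits gave IC50 and efficacy.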

[11] = Cellular viability qHTS for adrenocortical cancer (ACC) cell line NCI-H295R (AID 1963990); further: nearly all actives have a fitted effect of over 60% in size
Procedure, shortened: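 Luminescent ATP read-out (CellTiter-Glo, 20 min RT) after 48 h drug exposure of NCI-H295R cells; a titration up to 46 uM final. Data normalized to doxorubicin (100% inhibition) and DMSO (0%); 4-parameter fit gives IC50, max response.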

[12] = Quantitative highthroughput screen to assess conditional lethalithy of NOMO1 cells grown in Human Plasma-Like Medium with dialyzed fetal bovine serum (HPLM+ds) (AID 1963878); further: nearly all actives have a fitted effect of over 35% in size
Procedure, shortened: as §1
Potency means the concentration at half of the fitted maximal effect.

COc1cc([C@@H]2c3cc4c(cc3[C@H](O)[C@H]3COC(=O)[C@H]23)OCO4)cc(OC)c1OC
active: Potency [1] 26.6 nM and 26.3 nM | Potency [2] 37.6 nM and 37.2 nM | Potency [3] 4.2 nM | Potency [4] 1.9 nM | Potency [5] 2.1 nM | Potency [6] 2.1 nM | Potency [7] 2.6 nM | Potency [8] 1.9 nM | Potency [9] 2.6 nM | Potency [10] 9.2 nM and 44.7 nM | Potency [11] 7.3 nM and 50.1 nM

CCN(CC)CCOc1ccc(Nc2ncc3cc(-c4c(Cl)cccc4Cl)c(=O)n(C)c3n2)cc1
active: Potency [1] 66.1 nM | Potency [2] 118 nM | Potency [3] 2640 nM | Potency [12] 2640 nM | Potency [4] 3720 nM | Potency [5] 3320 nM | Potency [6] 2960 nM | Potency [8] 1050 nM | Potency [9] 2350 nM | Potency [10] 1 µM

CN(C)CCC=C1c2ccccc2C=Cc2ccccc21
active: Potency [1] 18600 nM | Potency [2] 14800 nM | Potency [3] 20900 nM | Potency [12] 18700 nM
inactive: Potency [4] | Potency [5] | Potency [8] | Potency [9]

CCOC(=O)C1=C(C)NC2=C(C(=O)CC(C)(C)C2)C1c1ccc(-c2ccccc2)cc1 (stereo unspecified)
active: Potency [1] 23500 nM | Potency [2] 18.4 µM and 18.6 µM | Potency [7] 18700 nM | Potency [11] 10 µM
inactive: Potency [3] | Potency [4] | Potency [5] | Potency [6] | activity (max response) [10] -12.6%

Cc1ccc(C(=O)N(CCCN)[C@@H](c2oc3cc(Cl)ccc3c(=O)c2Cc2ccccc2)C(C)C)cc1
inactive: Potency [3] | Potency [6] | Potency [7] | Potency [8] | Potency [9]
active: Potency [1] 10.5 nM | Potency [2] 8.3 nM | Potency [11] 0.316 µM
